According to PubChem BioAssay (Tox21):
A number with no mark means an inactive call. Inconclusive results are not listed. The source made the active and inactive calls. Unless noted, calls follow the shape of the dose curve; as a rule, active = well fitted curve in the direction sought with a large enough effect in the repeat runs; inconclusive = weak or mixed curves; inactive = no such curve, though single readings can be large; an effect the other way counts as inactive or inconclusive.

Columns and labels:
[1] = qHTS assay to identify small molecule agonists of H2AX - cell viability counter screen (AID 1224847; calls by dose curve; also: nearly all actives have a fitted effect of over 30% in size; also: potency is read from the fitted curve at half-maximal effect)
How it was run: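 Quantitative HTS viability measurement: CHO-K1 wild-type cells in serum (10% FBS) medium, short 3 hr drug exposure at 37C with 0.76% DMSO, CellTiter-Glo luminescent detection.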

[2] = qHTS assay to identify small molecule antagonists of the estrogen related receptor (ERR) signaling pathway from Tox21 library (AID 1224848); also: nearly all actives have a fitted effect of over 50% in size; also: potency is read from the fitted curve at half-maximal effect
How it was run: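 Screening used an ERR reporter line supplied by NTP, exposed for 18 h at 37 C to library compounds delivered in DMSO. Signal was luciferase luminescence developed with ONE-Glo at room temperature for 30 min.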

[3] = qHTS assay to identify small molecule agonists of the estrogen related receptor (ERR) signaling pathway from Tox21 library (AID 1224849; calls by dose curve; also: nearly all actives have a fitted effect of over 15% in size); settings: ERR reporter cell line, ONE-Glo luciferase, 18 h; at 92.4 µM (top of the series) unless noted
How it was run: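 ERR reporter cells (NTP line) pre-incubated 6 hours at 37 C, then exposed to compounds for 18 hours at 37 C. ONE-Glo luciferase luminescence was read after 30 minutes at room temperature.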

[4] = A CellTox Green Cytotoxicity Assay to monitor cytotoxicity in HEK293 cells - 0 hour (AID 1224869); also: nearly all actives have a fitted effect of over 50% in size; also: potency is read from the fitted curve at half-maximal effect
How it was run: (§1)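 HEK293 cells, 600/well, were preincubated 5 hours and then exposed to compounds at 37 C for up to 40 hours. A cell-impermeant cyanine dye staining dead-cell DNA was read by fluorescence at 0, 8, 16, 24, 32 and 40 h time points.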

[5] = qHTS RealTime-Glo MT Cell Viability Assay in HepG2 cells - 40 hour (AID 1224870); also: nearly all actives have a fitted effect of over 50% in size; also: potency is read from the fitted curve at half-maximal effect
How it was run: (§2)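 HepG2 cells mixed with RealTime-Glo MT reagents (NanoLuc plus cell-permeant prosubstrate) were seeded at 600 cells/well, incubated 5 h at 37 C/5% CO2, then pinned with compounds in DMSO; nonlytic luminescence tracked viability during 40 h treatment.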

[6] = A CellTox Green Cytotoxicity Assay to monitor cytotoxicity in HEK293 cells - 40 hour (AID 1224871); also: nearly all actives have a fitted effect of over 45% in size; also: potency is read from the fitted curve at half-maximal effect
How it was run: as §1

[7] = qHTS RealTime-Glo MT Cell Viability Assay in HEK293 cells - 40 hour (AID 1224874); settings: RealTime-Glo luminescence; max response: stronger effect = lower value; also: nearly all actives have a fitted effect of over 50% in size; also: potency is read from the fitted curve at half-maximal effect
How it was run: (§3)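 600 cells/well were plated with the nonlytic NanoLuc/prosubstrate reagent, pre-incubated 5 h, then given 23 nL of compound in DMSO. Incubation at 37 C for 40 h, with luminescence from viable-cell-reduced substrate read repeatedly from 0 h.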

[8] = A CellTox Green Cytotoxicity Assay to monitor cytotoxicity in HEK293 cells - 24 hour (AID 1224875); also: nearly all actives have a fitted effect of over 45% in size; also: potency is read from the fitted curve at half-maximal effect
How it was run: as §1

[9] = A CellTox Green Cytotoxicity Assay to monitor cytotoxicity in HepG2 cells - 16 hour (AID 1224876); also: nearly all actives have a fitted effect of over 45% in size; also: potency is read from the fitted curve at half-maximal effect
How it was run: (§4)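 HepG2 cells, 600/well, preincubated 5 h with CellTox Green dye, then exposed to Tox21 compounds in DMSO at 37 C for up to 40 h. Dead-cell DNA fluorescence read at the indicated time point.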

[10] = A CellTox Green Cytotoxicity Assay to monitor cytotoxicity in HepG2 cells - 24 hour (AID 1224878); also: nearly all actives have a fitted effect of over 45% in size; also: potency is read from the fitted curve at half-maximal effect
How it was run: as §4

[11] = A CellTox Green Cytotoxicity Assay to monitor cytotoxicity in HepG2 cells - 40 hour (AID 1224879); also: nearly all actives have a fitted effect of over 40% in size; also: potency is read from the fitted curve at half-maximal effect
How it was run: as §4

[12] = qHTS RealTime-Glo MT Cell Viability Assay in HEK293 cells - 0 hour (AID 1224880)
How it was run: as §3

[13] = A CellTox Green Cytotoxicity Assay to monitor cytotoxicity in HEK293 cells - 32 hour (AID 1224881); also: nearly all actives have a fitted effect of over 40% in size; also: potency is read from the fitted curve at half-maximal effect
How it was run: as §1

[14] = qHTS RealTime-Glo MT Cell Viability Assay in HepG2 cells - 24 hour (AID 1224867); also: nearly all actives have a fitted effect of over 50% in size; also: potency is read from the fitted curve at half-maximal effect
How it was run: (§5)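 Compound treatment began 5 h after plating HepG2 cells (600/well) with NanoLuc luciferase and prosubstrate. Plates stayed at 37 C for 40 h; luminescence was captured at six time points, 0 h through 40 h.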

[15] = qHTS RealTime-Glo MT Cell Viability Assay in HEK293 cells - 32 hour (AID 1224868); also: nearly all actives have a fitted effect of over 50% in size; also: potency is read from the fitted curve at half-maximal effect
How it was run: (§6)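 Quantitative high-throughput screen of the Tox21 10K library in HEK293: cells and RealTime-Glo reagents plated together, compound added at 5 h, luminescence monitored through 40 h at 37 C.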

[16] = qHTS RealTime-Glo MT Cell Viability Assay in HEK293 cells - 16 hour (AID 1224872); also: nearly all actives have a fitted effect of over 50% in size; also: potency is read from the fitted curve at half-maximal effect
How it was run: as §6

[17] = qHTS RealTime-Glo MT Cell Viability Assay in HepG2 cells - 8 hour (AID 1224873); also: nearly all actives have a fitted effect of over 55% in size; also: potency is read from the fitted curve at half-maximal effect
How it was run: as §2

[18] = qHTS RealTime-Glo MT Cell Viability Assay in HepG2 cells - 32 hour (AID 1224877); also: nearly all actives have a fitted effect of over 55% in size; also: potency is read from the fitted curve at half-maximal effect
How it was run: as §5
% is scaled to controls: 0 for no effect and ±100 for the full control effect.

Row | Compound | Potency [1] | Potency [2] | activity change, positive = activation [3] | Potency [4] | Potency [5] | Potency [6] | max response [7] | Potency [8] | Potency [9] | Potency [10] | Potency [11] | Potency [12] | Potency [13] | Potency [14] | Potency [15] | Potency [16] | Potency [17] | Potency [7] | Potency [18]
1 | CCCC(=O)OC[C@@H](OC(=O)CCC)[C@@H](OC(=O)CCC)[C@H](Cn1c2nc(=O)[nH]c(=O)c-2nc2cc(C)c(C)cc21)OC(=O)CCC | inactive | 29.8 µM (active) | -44.5% [at 42.5 µM] | 19 µM (active) | inactive | 21.3 µM (active) | -24.9% | 21.3 µM (active) | 19 µM (active) | 21.3 µM (active) | 21.3 µM (active) | inactive | 21.3 µM (active) |  |  |  |  |  | 
2 | CC(=O)N1CCN(c2ccc(OC[C@H]3CO[C@](Cn4ccnc4)(c4ccc(Cl)cc4Cl)O3)cc2)CC1 | 101 µM (active) | 12.2 µM (active) | -79.4% | inactive | 54.9 µM (active) | 49 µM (active) |  | 43.6 µM (active) |  |  | 54.9 µM (active) |  | 49 µM (active) | 49 µM (active) | 24.5 µM (active) | 21.9 µM (active) | 49 µM (active) | 21.9 µM (active) | 
3 | O=C(N/N=C/c1ccccc1O)c1ccncc1 | inactive | 11.9 µM (active) | -42.8% [at 42.5 µM] | inactive | inactive | inactive |  | inactive | inactive | inactive | inactive | inactive | inactive | inactive |  | inactive | inactive |  | 
4 | CCCCCCCC[P+](CCCCCCCC)(CCCCCCCC)CCCCCCCC | 7.95 µM (active) | 0.108 µM (active) | -78.2% | inactive | 10.9 µM (active) | 6.87 µM (active) |  | 4.87 µM (active) | 12.2 µM (active) | 9.71 µM (active) | 10.9 µM (active) |  | 4.87 µM (active) | 13.7 µM (active) | 0.434 µM (active) | 4.87 µM (active) | 17.3 µM (active) | 0.194 µM (active) | 12.2 µM (active)
5 | O=S1(=O)CC(Cl)(Cl)C(Cl)(Cl)C1 | 25.3 µM (active) | 15.4 µM (active) | -79.8% | inactive | 6.16 µM (active) | 1.95 µM (active) |  |  | 11 µM (active) |  | 6.92 µM (active) |  |  | 6.92 µM (active) |  | 4.9 µM (active) | 8.71 µM (active) |  | 
6 | CCCCc1oc2ccc(NS(C)(=O)=O)cc2c1C(=O)c1ccc(OCCCN(CCCC)CCCC)cc1 | 43.8 µM (active) | 16.8 µM (active) | -64.5% [at 42.5 µM] | inactive | 9.52 µM (active) | 19 µM (active) |  | 19 µM (active) | 21.3 µM (active) | 19 µM (active) | 9.52 µM (active) |  | 21.3 µM (active) | 9.52 µM (active) | 9.52 µM (active) | 10.7 µM (active) | 21.3 µM (active) | 8.49 µM (active) | 
7 | CN(C)c1ccc(C2(c3ccc(N(C)C)cc3)OC(=O)c3cc(N(C)C)ccc32)cc1 | inactive | inactive | -13.6% | inactive |  |  | -1.22% | inactive | inactive | inactive | inactive | inactive | inactive |  | inactive | inactive |  |  | 
8 | Cc1cc(O)c(C(C)(C)C)cc1Sc1cc(C(C)(C)C)c(O)cc1C | 17.9 µM (active) | 13.7 µM (active) | -80.3% | inactive | 48.9 µM (active) | 54.8 µM (active) |  | 48.9 µM (active) |  |  | 48.9 µM (active) | inactive | 54.8 µM (active) | 43.6 µM (active) | 21.8 µM (active) | 24.5 µM (active) | 43.6 µM (active) | 21.8 µM (active) | 48.9 µM (active)
9 | CCCCCCCCCCCCCCCC(=O)OC[C@H](O)[C@H]1OC(=O)C(O)=C1O | inactive |  | -29.6% | inactive | inactive |  | -4.9% |  | inactive | inactive | inactive |  |  | inactive | inactive | inactive | inactive |  | inactive
10 | [Cl][Au]([Cl])[Cl] | inactive | 3.06 µM (active) | -67.4% | inactive | 8.71 µM (active) | 21.9 µM (active) |  | 21.9 µM (active) | 21.9 µM (active) | 13.8 µM (active) | 7.76 µM (active) |  | 19.5 µM (active) | 9.77 µM (active) |  | 4.9 µM (active) | 49 µM (active) | 3.09 µM (active) | 9.77 µM (active)
11 | NNc1nc(-c2ccc([N+](=O)[O-])cc2)cs1 | 22.5 µM (active) | 27.3 µM (active) | -52.6% | inactive |  | inactive |  | inactive | inactive |  | inactive | inactive | inactive |  | 24.5 µM (active) |  |  | 24.5 µM (active) | 
